# Compounds without any hit were thinned out: in the full panel of roughly 83,000, 20% have a hit.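 Plates (96-well) were seeded with cells, treated with compound at one concentration, and incubated for 48 hours before percent growth was determined.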 Unmarked numbers belong to inactive results. Calls of active or inactive are those of the source. The calls were made as follows: active = growth percent below 10; inactive = the rest.
# System: HOP-92 NSCLC
# Experiment: NCI-60 one-dose screen, 48 h (100 = growth as untreated, 0 = no growth, -100 = all killed)
# Details: 10 µM unless noted
row,SMILES,growth
1,COc1ccccc1N1CCN(CCCOc2ccc(C(=O)/C=C3/C(=O)Nc4ccccc43)cc2)CC1,18.2%
2,CCC[S@](=O)c1ccc2nc(NC(=O)OC)[nH]c2c1,96.5%
3,FC(F)(F)c1ccc2c(Nc3cccc(C4CC(c5ccccc5)=NN4c4ccc(Cl)cc4)c3)ccnc2c1 (centres undefined),47.5%
4,COc1cc(NC(=O)c2cc(O)c(C/C=C(\C)CCC=C(C)C)c(O)c2)cc2c1O[C@]1(C)CC[C@@H](O)C(C)(C)[C@H]1C2,-9.24% (active)
5,CCOC(=O)c1c(C)nc2c(c1N)/C(=C/c1cccs1)C(=O)N2Cc1ccccc1,60.4%
6,CS(=O)(=O)O[C@@H]1C(=O)N(c2cc3c4ccccc4ccc3c3ccccc23)[C@H]1c1ccc(F)cn1,57%
7,Cc1cccc(NC(=O)c2sc3nc4c(cc3c2N)CN(Cc2ccccc2)CC4)c1C,35.2%
8,C#Cc1ccccc1NC(=O)c1sc2nc3c(cc2c1N)CCCCC3,93.2%
9,C=CCn1c(SCC(=O)Nc2ccc(C(=O)/C=C/c3ccc(Cl)cc3)cc2)nnc1-c1cc(OC)c(OC)c(OC)c1,89.2%
10,Oc1ccccc1-c1nc2c3ccccc3c3ccccc3c2o1,83.8%
11,COc1ccc(-c2cc(-c3nnc(SCC(=O)Nc4ccc(/C(C)=N\O)cc4)o3)c3ccccc3n2)cc1,109%
12,NC(N)=NC(N)=Nc1cc2ccccc2c2ccccc12,-3.37% (active)
13,O=C1Nc2ccc(Cl)cc2/C1=N/c1nc(-c2ccc(Cl)cc2)cs1,-13.1% (active)
14,c1ccc(Sc2ncccn2)nc1,89%
15,COc1cc2c(Nc3ccc(NC(=O)Nc4ccc(Cl)c(C(F)(F)F)c4)c(Cl)c3)ncnc2cc1OCCCN1CCN(C)CC1,27%
16,CC(C)C1=C[C@@]23CC[C@H]4[C@](C)(COCCC#N)CCC[C@]4(C)[C@H]2C[C@@H]1[C@@H]1[C@H]3[C@@H](OCCC#N)CC[C@@H]1OCCC#N,53%
17,COc1cc2nc3c(=O)n(CCN(C)C)cnn3c(=O)c2cc1OC,100%
18,Cc1nccc2c3ccc(OCc4cn(-c5ccc(Br)cc5)nn4)cc3n(CC(C)C)c12,16.4%
19,CC(C)(C)c1nc2c(s1)c1nc(N)ncc1c1ccc(NS(=O)(=O)c3c(F)cccc3F)c(F)c12,44.1%

row,SMILES,growth
1,Cc1c(Cl)cccc1NC(=O)c1sc2nc3c(cc2c1N)CCCCCC3,29.3%
2,COc1ccc(-c2[nH]c3ccccc3c2C=C(C#N)C#N)cc1,-17.2% (active)
3,COc1ccc(-c2nnc(N3CCN(C(=O)CN4CCN(c5ccccc5)CC4)CC3)nc2-c2ccc(OC)cc2)cc1,23.2%
4,Sc1cccc2cccnc12,95.6%
5,COc1ccc2nc(-c3ccc(Cl)cc3)cc(-c3nnc(SC/C(=N/O)c4ccccc4)o3)c2c1,60.7%
6,C=C(C)[C@@H]1CC[C@]2(C(=O)NCCCO)CC[C@]3(C)[C@H](CC[C@@H]4[C@@]5(C)CCCNC(C)(C)[C@@H]5CC[C@]43C)[C@@H]12,58.1%
7,C=C1C(=O)O[C@H]2[C@H]1CC/C(COC(=O)NCC(=O)Nc1ccc(OC)c(C(N)=O)c1O)=C\CC[C@@]1(C)O[C@@H]21,14.6%
8,COc1ccc2nc3c(n2c1)C(=O)C(=O)c1ccccc1-3,37.4%
9,COc1ccc(C(C)c2cc(OC)c(OC)c(OC)c2)cc1 (centres undefined),49%
10,COc1cc(NCC(=O)Nc2cc(Nc3cccc(C(F)(F)F)c3)ncn2)c(Cl)c(OC)c1Cl,92.7%
11,O=C1Nc2ccccc2C12C=C(c1ccccc1)Nc1c2c(-c2ccccc2)nn1-c1ccccc1 (centres undefined),66.4%
12,CN(C)C1=NCCN1,74.8%
13,COc1cc(N=Nc2cc(S(=O)(=O)O)cc3cc(S(=O)(=O)O)cc(O)c23)c(C)cc1N=Nc1c(S(=O)(=O)O)cc2cc(Nc3ccccc3)ccc2c1O,103%
14,O=C1NN(c2ccccc2)C(c2ccc(Cl)cc2)N2CCC[C@H]12 (some centres undefined),100%
15,COc1cc(C(=O)Nc2cc(O)c(C/C=C(\C)CCC=C(C)C)c(O)c2)cc2c1O[C@]1(C)CC[C@@H](O)C(C)(C)[C@H]1C2,-2.91% (active)
16,COC(=O)CCc1cc(O)c2c(c1)[C@@H](C(=O)OC)[C@H](c1ccc(O)c(O)c1)O2,79.8%
17,Cc1nc2sc(C(=O)Nc3ccccc3Cl)c(N)c2cc1C(C)O (centres undefined),83.3%
18,NS(=O)(=O)c1ccc(C2C3=C(CCCC3=O)OC3=C2C(=O)c2ccccc2C3=O)cc1 (centres undefined),-31.7% (active)

# System: NCI-H522 lung
# Experiment: as above
# Details: 10 µM unless noted
row,SMILES,growth
1,COc1ccccc1N1CCN(CCCOc2ccc(C(=O)/C=C3/C(=O)Nc4ccccc43)cc2)CC1,65.9%
2,CCC[S@](=O)c1ccc2nc(NC(=O)OC)[nH]c2c1,70.7%
3,FC(F)(F)c1ccc2c(Nc3cccc(C4CC(c5ccccc5)=NN4c4ccc(Cl)cc4)c3)ccnc2c1 (centres undefined),50.2%
4,COc1cc(NC(=O)c2cc(O)c(C/C=C(\C)CCC=C(C)C)c(O)c2)cc2c1O[C@]1(C)CC[C@@H](O)C(C)(C)[C@H]1C2,12.8%
5,CCOC(=O)c1c(C)nc2c(c1N)/C(=C/c1cccs1)C(=O)N2Cc1ccccc1,58.3%
6,CS(=O)(=O)O[C@@H]1C(=O)N(c2cc3c4ccccc4ccc3c3ccccc23)[C@H]1c1ccc(F)cn1,-19.9% (active)
7,Cc1cccc(NC(=O)c2sc3nc4c(cc3c2N)CN(Cc2ccccc2)CC4)c1C,11.3%
8,C#Cc1ccccc1NC(=O)c1sc2nc3c(cc2c1N)CCCCC3,71.5%
9,C=CCn1c(SCC(=O)Nc2ccc(C(=O)/C=C/c3ccc(Cl)cc3)cc2)nnc1-c1cc(OC)c(OC)c(OC)c1,76.3%
10,Oc1ccccc1-c1nc2c3ccccc3c3ccccc3c2o1,99.3%
11,COc1ccc(-c2cc(-c3nnc(SCC(=O)Nc4ccc(/C(C)=N\O)cc4)o3)c3ccccc3n2)cc1,87%
12,NC(N)=NC(N)=Nc1cc2ccccc2c2ccccc12,7.5% (active)
13,O=C1Nc2ccc(Cl)cc2/C1=N/c1nc(-c2ccc(Cl)cc2)cs1,-12.8% (active)
14,c1ccc(Sc2ncccn2)nc1,91.6%
15,COc1cc2c(Nc3ccc(NC(=O)Nc4ccc(Cl)c(C(F)(F)F)c4)c(Cl)c3)ncnc2cc1OCCCN1CCN(C)CC1,-60.4% (active)
16,CC(C)C1=C[C@@]23CC[C@H]4[C@](C)(COCCC#N)CCC[C@]4(C)[C@H]2C[C@@H]1[C@@H]1[C@H]3[C@@H](OCCC#N)CC[C@@H]1OCCC#N,25%
17,COc1cc2nc3c(=O)n(CCN(C)C)cnn3c(=O)c2cc1OC,89%
18,Cc1nccc2c3ccc(OCc4cn(-c5ccc(Br)cc5)nn4)cc3n(CC(C)C)c12,26.5%
19,CC(C)(C)c1nc2c(s1)c1nc(N)ncc1c1ccc(NS(=O)(=O)c3c(F)cccc3F)c(F)c12,50.3%

row,SMILES,growth
1,Cc1c(Cl)cccc1NC(=O)c1sc2nc3c(cc2c1N)CCCCCC3,-27.7% (active)
2,COc1ccc(-c2[nH]c3ccccc3c2C=C(C#N)C#N)cc1,-48.5% (active)
3,COc1ccc(-c2nnc(N3CCN(C(=O)CN4CCN(c5ccccc5)CC4)CC3)nc2-c2ccc(OC)cc2)cc1,14.2%
4,Sc1cccc2cccnc12,-12.6% (active)
5,COc1ccc2nc(-c3ccc(Cl)cc3)cc(-c3nnc(SC/C(=N/O)c4ccccc4)o3)c2c1,45.7%
6,C=C(C)[C@@H]1CC[C@]2(C(=O)NCCCO)CC[C@]3(C)[C@H](CC[C@@H]4[C@@]5(C)CCCNC(C)(C)[C@@H]5CC[C@]43C)[C@@H]12,88%
7,C=C1C(=O)O[C@H]2[C@H]1CC/C(COC(=O)NCC(=O)Nc1ccc(OC)c(C(N)=O)c1O)=C\CC[C@@]1(C)O[C@@H]21,-25.1% (active)
8,COc1ccc2nc3c(n2c1)C(=O)C(=O)c1ccccc1-3,-69.9% (active)
9,COc1ccc(C(C)c2cc(OC)c(OC)c(OC)c2)cc1 (centres undefined),9.34% (active)
10,COc1cc(NCC(=O)Nc2cc(Nc3cccc(C(F)(F)F)c3)ncn2)c(Cl)c(OC)c1Cl,67.8%
11,O=C1Nc2ccccc2C12C=C(c1ccccc1)Nc1c2c(-c2ccccc2)nn1-c1ccccc1 (centres undefined),69.4%
12,CN(C)C1=NCCN1,73.4%
13,COc1cc(N=Nc2cc(S(=O)(=O)O)cc3cc(S(=O)(=O)O)cc(O)c23)c(C)cc1N=Nc1c(S(=O)(=O)O)cc2cc(Nc3ccccc3)ccc2c1O,80.1%
14,O=C1NN(c2ccccc2)C(c2ccc(Cl)cc2)N2CCC[C@H]12 (some centres undefined),106%
15,COc1cc(C(=O)Nc2cc(O)c(C/C=C(\C)CCC=C(C)C)c(O)c2)cc2c1O[C@]1(C)CC[C@@H](O)C(C)(C)[C@H]1C2,18.8%
16,COC(=O)CCc1cc(O)c2c(c1)[C@@H](C(=O)OC)[C@H](c1ccc(O)c(O)c1)O2,51.8%
17,Cc1nc2sc(C(=O)Nc3ccccc3Cl)c(N)c2cc1C(C)O (centres undefined),74%
18,NS(=O)(=O)c1ccc(C2C3=C(CCCC3=O)OC3=C2C(=O)c2ccccc2C3=O)cc1 (centres undefined),-73.7% (active)

# From PubChem BioAssay (NCI)
